Measured values taken from PubChem BioAssay (NCATS).
Results filed as inconclusive are left out. Active and inactive are the calls of the source. Calls come from the whole dose curve; as a rule, active = well fitted inhibition curve with a large enough effect; inconclusive = small, poorly fitted or top-dose-only effect; inactive = flat fitted curve, though single readings scatter.

Legend:
Assay in all cases: qHTS profiling for inhibitors of Plasmodium falciparum proliferation (AID 504749); note: nearly all actives have a fitted effect of over 60% in size
Conditions in all cases: P. falciparum in erythrocytes, SYBR Green DNA, 72 h; series mostly up to 28.7 µM
ATS95 = system: ATS95
How it was run: (§1)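 SYBR Green fluorescence of parasite DNA, read after lysis and overnight dark incubation, measured growth over 72 h in erythrocyte culture at 0.3% parasitemia and 2.5% hematocrit. Data normalised to DMSO and 0.29 uM artemisinin, with plate-drift correction.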

C2A = system: C2A
How it was run: as §1

CP185 = system: CP185
How it was run: as §1

CP191 = system: CP191
How it was run: as §1

CP192 = system: CP192
How it was run: as §1

CP194 = system: CP194
How it was run: as §1

CP201 = system: CP201
How it was run: as §1

CP203 = system: CP203
How it was run: as §1

CP211 = system: CP211
How it was run: as §1

CP215 = system: CP215
How it was run: as §1

CP217 = system: CP217
How it was run: as §1

CP237 = system: CP237
How it was run: as §1

CP238 = system: CP238
How it was run: as §1

CP247 = system: CP247
How it was run: as §1

CP250 = system: CP250
How it was run: as §1

CP252 = system: CP252
How it was run: as §1

CP256 = system: CP256
How it was run: as §1

CP260 = system: CP260
How it was run: as §1

CP262 = system: CP262
How it was run: as §1

CP265 = system: CP265
How it was run: as §1

Measured: Potency

CCCC(=O)O
inactive: all assays above

CN(C)C=Nc1c(I)cc(I)c(CCC(=O)O)c1I
inactive: all assays above

O=C(NNCS(=O)(=O)O)c1ccncc1
inactive: all assays above

CCC(C)[C@@H](N)C(=O)O (stereo not given in full)
inactive: all assays above

CCCCCCCCCCCCCCCCCC[N+](C)(C)CCC[Si](OC)(OC)OC
inactive: all assays above

CC1(O)CCC(C(C)(C)O)CC1 (stereo not given)
inactive: all assays above

O=C(O)COc1ccc(CCNS(=O)(=O)c2ccccc2)s1
inactive: all assays above

CCCCCCCCCCCCCCCCCC(=O)OC[C@@H](O)[C@H]1OC[C@H](O)[C@H]1O
inactive: all assays above

FC(F)(F)C(F)(F)C(F)(F)C(F)(F)C(F)(F)F
inactive: all assays above

C=C(C)C1CC=C(C)CC1 (stereo not given)
inactive: all assays above

CC(=O)N[C@@H]1C(O[C@H]2O[C@H](C(=O)O)C(O)[C@H](O)[C@H]2O)[C@H](O)[C@@H](CO)O[C@H]1O[C@@H]1C(C(=O)O)O[C@@H](O[C@H]2[C@H](O)[C@@H](CO)OC(O)[C@@H]2NC(C)=O)[C@H](O)[C@H]1O (stereo not given in full)
inactive: all assays above

CC(CNC(=O)c1cccnc1)NC(=O)c1cccnc1 (stereo not given)
inactive: all assays above

N=C(N)n1cccn1
inactive: all assays above

O=C(O)c1ccc(NC(=O)[C@H](Cc2ccc(O)cc2)NC(=O)c2ccccc2)cc1
inactive: all assays above

O=C(O)CCCC/C=C(\c1ccccc1)c1cccnc1
inactive: all assays above

Nc1ncnc2c1ncn2[C@H]1CC[C@@H](CO)O1
inactive: all assays above

O=C(O)COc1ccccc1/C=N/NC(=O)c1ccncc1
inactive: all assays above

O=P(O)(O)O
inactive: all assays above

CN(C)c1ccc(C(=C2C=CC(=[N+](C)C)C=C2)c2c(O)c(S(=O)(=O)[O-])cc3cc(S(=O)(=O)O)ccc23)cc1
inactive: all assays above

CCCCCCCCCCCCCCCCCC(=O)OCC(C)O (stereo not given)
inactive: all assays above

CCCCCCCCCCCC(=O)OCC(O)CO (stereo not given)
inactive: all assays above

CC1C(=O)CC2C3(C)CCC2(C(C)C(=O)O)C(=O)C13 (stereo not given)
inactive: all assays above

FC(F)OC(Cl)C(F)(F)F (stereo not given)
inactive: all assays above

CS(=O)(=O)OCC(O)C(O)COS(C)(=O)=O (stereo not given)
inactive: all assays above

Nc1nc(=O)n([C@@H]2CS[C@H](CO)O2)cc1F
inactive: all assays above

CN1c2c(nc(N)[nH]c2=O)NCC1CNc1ccc(C(=O)NC(CCC(=O)O)C(=O)O)cc1 (stereo not given)
inactive: all assays above

COC(=O)c1ccccc1O
inactive: all assays above
